Experimental findings from PubChem BioAssay AID618 (Sanford-Burnham Center for Chemical Genomics, 2007) are described below.

Among all 87,000 compounds or so, about 540 (0.62%) were called active. No rule for the calls is given here. Shown is part of a subset that was picked to be rich in actives. Entries with a potency or affinity are not part of this list.

The nature of this assay: MT1-MMP gene expression reporter suppression – cell-based, luciferase reporter, luminescence (AID 618).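 Also: actives suppress MT1-MMP promoter-driven transcription so potencies describe inhibitors.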 Conditions: MT1-MMP promoter luciferase reporter cells.
As to `COc1ccccc1NC(=O)CSc1nnc(-c2ccc(C)cc2)o1`, the call was inactive.

`COc1cc2nc(C)sc2cc1SC`: the result was inactive. Under `CC(=O)Nc1ccccc1OCC(=O)c1cc(C)n(Cc2cccs2)c1C` stands “inactive”.

As to `COc1ccc(-c2nc3ccccc3c(=O)n2CCN2CCOCC2)cc1`, the outcome was inactive. The same measure for `Cc1cc(C(=O)CN2C(=O)c3ccccc3S2(=O)=O)c(C)n1-c1ccccc1`: “active”; for `CN1CCN(/C=N/c2sc3c(c2C#N)CCCCC3)CC1`: “inactive”. The same measure for `C/C(=C1\SC(N2CCOCC2)=NC1=O)c1ccc(C)cc1`: “inactive”; for `CCOC(=O)C1CCN(Cc2ccc(F)cc2F)CC1`: “inactive”; for `O=S(=O)(c1ccc2c(c1)OCCO2)N1CCN(c2nc3ccccc3s2)CC1`: “inactive”.

For `COc1ccc(-n2nnnc2S(=O)(=O)Cc2ccc(C(=O)O)cc2)cc1`, the compound was classed as inactive. Under `COc1ccc(C2C(C#N)=C(C)NC3=C2C(=O)c2ccccc23)cc1` (centres undefined) stands “inactive”; under `O=C(Nc1ccc(N2CCOCC2)cc1)Nc1cnsn1`, “inactive”; under `COc1cc(C(=O)N2CCN(C(=O)c3ccccc3)CC2)cc(OC)c1OC`, “inactive”.

With `NC1=NC2(CCC(c3ccccc3)CC2)n2c(nc3ccccc32)N1` (centres undefined), the compound was called inactive. Under `O=C(Nc1ccon1)c1cc2c(s1)CCCCCC2` stands “inactive”; under `COc1ccc(-c2cn3ccc4ccccc4c3n2)cc1`, “inactive”. With `COc1ccc(-c2nnc3ccc(SCC(=O)N4CCCC4)nn23)cc1`, the result was inactive. The same measure for `O=C1CS/C(=C/C(=O)c2ccccc2)N1`: “inactive”. Under `CCOc1ccccc1OCC(=O)OCC(=O)Nc1ncc(Cl)cc1Cl` stands “inactive”.

Take `COc1ccc(-c2cc3nc(C)cc(NCCO)n3n2)cc1`: the compound was classed as inactive. Under `Cc1ccc(NC2=C/C(=N\S(=O)(=O)c3cccs3)c3ccccc3C2=O)c(C)c1` stands “inactive”; under `COc1ccccc1OCC(=O)Nc1nc(-c2ccc(S(=O)(=O)N3CCOCC3)cc2)cs1`, “inactive”; under `CCN1C(=O)C2C(c3ccccc3F)NC(Cc3ccc(O)cc3)(C(=O)OC)C2C1=O` (centres undefined), “inactive”. Under `CN1CCN(CCCN2c3ccccc3Sc3ccc(C(F)(F)F)cc32)CC1` stands “inactive”; under `CC(C)(C)c1ccc(C2(C)NC(=O)N(CC(=O)Nc3ccc4c(c3)OCO4)C2=O)cc1` (centres undefined), “inactive”; under `O=S(=O)(/N=C(\c1ccccc1)N1CCOCC1)c1cccs1`, “inactive”.

`O=C(Cn1cnc2c(nnn2Cc2ccccc2)c1=O)N1CCN(c2ccccc2)CC1`: the call was inactive. The same measure for `CC(=NCCCn1ccnc1)C1=C(O)c2ccccc2C1=O`: “inactive”; for `COc1ccc(C2=Nn3c(nnc3-c3ccccc3)SC2)cc1OC`: “inactive”. The same measure for `CN(C(=O)c1ccco1)c1nc(CC(=O)Nc2ccccc2)cs1`: “inactive”; for `CC(=O)Nc1ccc(-c2nnn(CC(=O)c3ccccc3)n2)cc1Cl`: “inactive”. The same measure for `COc1ccc2c(c1)CC/C(=C\Nc1ccc3c(c1)OCO3)C2=O`: “inactive”; for `O=S(=O)(c1cccc(-c2nc3n(n2)Cc2ccccc2-3)c1)N1CCCC1`: “inactive”. Take `Brc1ccc(-c2nc(N/N=C/c3cccnc3)c3ccccc3n2)cc1`: the compound was classed as inactive. On to `C=CC(O)(C#CCN(CC)CC)c1ccccc1` (centres undefined), for which the result was inactive.

For the compound `O=C(O)c1cccc(-c2nnn(Cc3ccccc3Cl)n2)c1`, the result was inactive. With `COc1cc(CN2CCN(S(=O)(=O)c3ccc(F)cc3)CC2)cc(OC)c1OC`, the call was inactive.

`CC(C)(C)c1ccc(OCc2nc(-c3ccccn3)no2)c(Br)c1`: the compound was called inactive.

With `Cc1noc(C)c1CSc1nc2[nH]ncc2c(=O)n1-c1ccccc1`, the compound was classed as active. Under `Cc1ccc(-c2nc3cc(NC(=O)C(C)C)ccc3o2)cc1C` stands “inactive”; under `CC(C)(C)NC(=O)CC(c1ccccc1)c1ccccc1O` (centres undefined), “inactive”. The same measure for `CCCCn1c(SCC(=O)N2CCOCC2)nnc1-c1cccs1`: “inactive”; for `CCCNC(=O)c1oc2ccc3c(c2c1C)C(=O)CC(C)(C)O3`: “inactive”. Under `CC1CN/C(=C\C(=O)c2ccccc2)C(=O)N1` (centres undefined) stands “inactive”.

Regarding `CCc1ccc(OCc2nc(-c3ccccn3)no2)c(Br)c1`, the result was active. Under `c1ccc(N2CCN(c3nc4cc5c(cc4s3)OCO5)CC2)cc1` stands “inactive”; under `COc1ccccc1CN1CCSCC1`, “inactive”; under `CC1CCc2nc(NC(=O)Cc3cccs3)sc2C1` (centres undefined), “inactive”. Under `O=C(c1cn(-c2ccccc2)nc1-c1ccncc1)N1CCCCC1` stands “inactive”; under `CC(=O)Nc1cccc(Oc2ccc(-c3noc(C)n3)cc2)c1`, “inactive”.

`CCn1c(C)nc2cc(-c3nc4n(n3)Cc3ccccc3-4)ccc21`: the call was active. Under `CCOC(=O)CSC1=C(C#N)C(c2ccc(C)o2)CC(=O)N1` (centres undefined) stands “active”; under `O=C(Nc1cccc(O)c1)c1ccccc1`, “inactive”. For the compound `Cc1ccc(NC(=O)c2ccccc2)cc1`, the compound was classed as inactive.

In the case of `O=C(Nc1ccc2c(c1)OCO2)C(c1ccccc1)N1CCN(C(=O)c2ccco2)CC1` (centres undefined), the compound was classed as inactive. Under `CCOC(CNC(=O)c1ccc2nc(N3CCC(C)CC3)sc2c1)OCC` stands “inactive”; under `c1ccc2c(c1)CCN(c1nc3cc4c(cc3s1)OCCO4)C2`, “active”.

For `Cc1ccc(S(=O)(=O)N(CC(=O)N2CCC(C(N)=O)CC2)Cc2ccc(F)cc2)cc1`, the result was inactive.

Regarding `CCSC1=C(C#N)C2(CCCCC2)C(C#N)C(=O)N1` (centres undefined), the outcome was inactive. `Clc1ccc(NC2=NCCCCC2)cc1`: the compound was classed as inactive. The same measure for `COCCn1c(N)c(S(=O)(=O)c2cccs2)c2nc3ccccc3nc21`: “inactive”; for `CCOC(=O)CNC(=O)C(CC(C)C)NC(=O)C1CCCCC1` (centres undefined): “inactive”; for `O=C(c1ccccc1-c1ccccc1)N1CCCC1`: “inactive”. The same measure for `O=C(O)Cc1ccc(C(=O)c2cccs2)s1`: “inactive”; for `COC(=O)c1sc(NC(=O)c2cc3c(s2)CCCC3)nc1C`: “inactive”. Under `CC(C)(C)c1ccc(C(=O)C=[N+]=[N-])cc1` stands “inactive”; under `O=C(Nc1ccc2c(c1)OCO2)N1CCN(S(=O)(=O)c2ccc(Cl)cc2)CC1`, “inactive”; under `COc1ccc(S(=O)(=O)N2C3CCC2CC(NC(=O)NC2CCCCC2)C3)cc1` (centres undefined), “inactive”. As to `NCc1ccc(-c2nc3ccccc3o2)cc1`, the compound was classed as inactive. Turning to `C=CCSc1nnc(-c2ccc(Cl)cc2Cl)o1`, the result was inactive. The same measure for `Nc1nonc1N1CCCCC1`: “inactive”; for `CCn1c(=O)cc(SCC(=O)N2CCCCC2)c2ccccc21`: “inactive”. The same measure for `Cc1cc(NCCCn2ccnc2)n2nc(C)c(-c3ccc(Cl)cc3)c2n1`: “inactive”; for `O=C(CC(=O)c1cc(Cl)ccc1O)c1ccccc1`: “inactive”; for `CCC(C)NCC(=O)Nc1ccc(-c2nc3cc(NC(=O)CNC(C)CC)ccc3o2)cc1` (centres undefined): “inactive”.

In the case of `Cc1ccc(SCc2nc(-c3ccccc3)no2)cc1`, the outcome was inactive. In the case of `CC(=O)N1CCc2cc(S(=O)(=O)CCC(=O)O)ccc21`, the compound was called inactive. With `Cc1nn(C)cc1C1C2=C(CC(C)(C)CC2=O)OC2=C1C(=O)CC(C)(C)C2`, the compound was called inactive. Under `O=S(=O)(c1ccc(Oc2ccc(S(=O)(=O)N3CCOCC3)cc2)cc1)N1CCOCC1` stands “inactive”; under `O=c1/c(=C/c2ccc(O)cc2)sc2n1CCCN=2`, “inactive”; under `O=C(OCn1ncc(Br)c(Br)c1=O)c1c(F)cccc1F`, “active”.

Regarding `O=C(NCCCn1ccnc1)c1cc2c(s1)CCCCC2`, the outcome was inactive. Under `CS(=O)(=O)N(CC(=O)NCCSC1CCCCC1)c1ccc2c(c1)OCO2` stands “inactive”. `COc1ccc(Cc2nnc3n2N=C(c2cc4ccccc4o2)CS3)cc1OC`: the call was inactive. Under `COC(=O)c1ccc(C(NC(=O)OCc2ccccc2)/C(F)=C/[C@@H](C)C(=O)NCc2ccc(OC)c(OC)c2)cc1` (some centres undefined) stands “inactive”; under `CCN1C(=C2C(=O)c3ccccc3C2=O)C=Cc2ccccc21`, “inactive”; under `Cc1ccc2nc(SCC(=O)Nc3cc(C(F)(F)F)ccc3N3CCOCC3)[nH]c2c1`, “active”. With `Cc1cc(NC(=O)CSc2nc3c(c(=O)n2CCc2ccccc2)SC(C)C3)no1` (centres undefined), the compound was classed as inactive.

For `COc1ccc(-c2cc3nc(C)c(CCC(=O)NC(C)CCc4ccco4)c(C)n3n2)c(OC)c1` (centres undefined), the result was inactive. Under `COc1ccc2nc(-c3cccc(N)c3)[nH]c2c1` stands “inactive”; under `CCn1c(=O)c2c3c(sc2n(C)c1=O)CCC3`, “inactive”. As for `COCCn1c(C)cc(C(=O)CSc2ncn[nH]2)c1C`, the compound was called inactive. Consider `O=C(CSc1nnc(COc2ccc(F)cc2)o1)N1c2ccccc2CCc2ccccc21`, for which the result was inactive. The same measure for `Cc1ccc(S(=O)(=O)Nc2cccc3ncccc23)s1`: “active”.

For the compound `Cc1[nH]nc2c1C(C1CC=CCC1)C(C#N)=C(N)O2` (centres undefined), the compound was classed as active.

In the case of `COc1cccc(N2CCN(c3ncnc4c3[nH]c3ccccc34)CC2C)c1` (centres undefined), the compound was called inactive. Under `CN1/C(=C\C(=O)COC(=O)CN2C(=O)C3CC=CCC3C2=O)C(C)(C)c2ccccc21` (centres undefined) stands “inactive”.

`Cc1c(NC(=O)c2ccc(=O)oc2)c(=O)n(-c2ccccc2)n1C`: the result was inactive. Under `Cc1ccc(NC(=O)c2c(C)nc(Nc3nc4ccccc4o3)nc2C)cc1` stands “inactive”; under `Cc1nnc(Sc2nc(Sc3nnc(C)s3)nc(N3CCN(C)CC3)n2)s1`, “active”.

For `CN(C)c1ccc(-c2noc(-c3ccccc3O)n2)cc1`, the compound was called active. Under `CC(C)OC(=O)CSc1nnc(-c2cccnc2)n1Cc1ccccc1` stands “inactive”; under `Cn1c(=NC(=O)CN2C(=O)C3CC=CCC3C2=O)sc2ccccc21` (centres undefined), “inactive”. The same measure for `COc1ccc(-c2nnc(-c3ccc(N)cc3)o2)cc1`: “inactive”; for `COc1ccc(N/N=C(\C=N\O)C(=O)c2ccc(OC)cc2)cc1`: “active”; for `CN(C)c1ccc(N/C=C/C(=O)C(C)(C)C)cc1`: “inactive”. Regarding `COc1ccc(NC(=O)/C(Cl)=C(/Cl)S(=O)(=O)Cc2ccccc2)cn1`, the outcome was active.

Turning to `CCC1(N(C(C)=O)c2ccc(OC)cc2)C(=O)c2ccccc2C1=O`, the compound was classed as inactive. The same measure for `CCC(=O)Nc1cc2c(cc1C(C)=O)OCCO2`: “inactive”; for `CCN1CCN(C(=O)c2ccc(Cl)c(S(=O)(=O)N3CCOCC3)c2)CC1`: “inactive”; for `Cc1cccc(NC(=O)CSc2nnc(-c3ccccc3C)o2)c1`: “inactive”. The same measure for `CCOc1ccc(N(CC(=O)Nc2ccccc2C)S(=O)(=O)c2c(C)noc2C)cc1`: “active”; for `CCC(C)(C)n1nnnc1C(c1cc2ccc(OC)cc2[nH]c1=O)N1CCc2ccccc21` (centres undefined): “inactive”; for `CC(=O)NCCOc1cccc(OCCNC(C)=O)c1`: “inactive”. The same measure for `COc1ccc(-c2nc(-c3cccc(C)c3)no2)cc1OC`: “inactive”; for `Cc1ccc(-c2cc(C(=O)N/N=C/c3ccco3)[nH]n2)cc1`: “inactive”; for `CCC(=O)Nc1ccc(NC(=O)c2ccccn2)cn1`: “inactive”. As for `COC(=O)CCn1nnc(-c2cccs2)n1`, the result was inactive. The same measure for `CC(=O)Nc1ccc(SCC(=O)c2cc(C)n(C)c2C)cc1`: “inactive”.
